Hit rate of the full screen: of about 5,500 compounds, about 2,000 (36%) were called active. Another 18% or so got no clear call; they are omitted. Rule as the data show it: active = normalized growth mostly below about 0.91 (no sharp cut-off); inconclusive = no clear call, values can overlap the other calls; inactive = mostly above about 0.92. The list shows a part of the results.
Experiment: chemical genetic growth profiling, strain panel (AID 1159580);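 also: tested at 20 µM; growth read once vehicle control cultures reached saturation at 30 °C; 1 = growth at the plate median or of vehicle wells; lower values mean less growth of the strain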
Details: growth OD

Measured: normalized growth

COc1nc(NC(C)C)nc(NC(C)C)n1
inactive: S. cerevisiae deletion strains, locus YJR075W, strain HOC1, stronger effect = lower value 1 | S. cerevisiae deletion strains, locus YKL009W, strain mrt4, stronger effect = lower value 1.02 | S. cerevisiae deletion strains, locus YKL068W, stronger effect = lower value 1.01 | S. cerevisiae deletion strains, locus YKL085W, strain MDH1 (second series), stronger effect = lower value 1.01 | S. cerevisiae deletion strains, locus YKL085W, strain MDH1, stronger effect = lower value 1.01 | S. cerevisiae deletion strains, locus YKL160W, strain elf1, stronger effect = lower value 1.02 | S. cerevisiae deletion strains, locus YKL190W, strain CNB1, stronger effect = lower value 1.02 | S. cerevisiae deletion strains, locus YKR001C, strain vps1, stronger effect = lower value 1.02 | S. cerevisiae deletion strains, locus YKR026C, strain gcn3, stronger effect = lower value 1.02 | S. cerevisiae deletion strains, locus YKR091W, strain srl3, stronger effect = lower value 1.02 | S. cerevisiae deletion strains, locus YLL001W, strain dnm1, stronger effect = lower value 1.02 | S. cerevisiae deletion strains, locus YLL026W, stronger effect = lower value 1.02 | S. cerevisiae deletion strains, locus YLL041C, strain sdh2, stronger effect = lower value 1.02 | S. cerevisiae deletion strains, locus YLR027C, strain aat2, stronger effect = lower value 1.03 | S. cerevisiae deletion strains, locus YLR039C, strain RIC1, stronger effect = lower value 1.02 | S. cerevisiae deletion strains, locus YLR058C, strain SHM2, stronger effect = lower value 1 | S. cerevisiae deletion strains, locus YLR102C, strain apc9, stronger effect = lower value 1.02 | S. cerevisiae deletion strains, locus YLR113W, strain HOG1, stronger effect = lower value 0.986 | S. cerevisiae deletion strains, locus YLR221C, strain rsa3, stronger effect = lower value 1.04 | S. cerevisiae deletion strains, locus YLR258W, strain gsy2, stronger effect = lower value 1.01 | S. cerevisiae deletion strains, locus YLR262C, strain YPT6 (second series), stronger effect = lower value 1.02 | S. cerevisiae deletion strains, locus YLR262C, strain YPT6, stronger effect = lower value 1.02 | S. cerevisiae deletion strains, locus YLR268W, strain sec22, stronger effect = lower value 1.01 | S. cerevisiae deletion strains, locus YLR320W, strain mms22, stronger effect = lower value 1.04 | S. cerevisiae deletion strains, locus YLR330W, strain CHS5, stronger effect = lower value 1.01 | S. cerevisiae deletion strains, locus YLR342W, strain FKS1 (second series), stronger effect = lower value 1.03 | S. cerevisiae deletion strains, locus YLR342W, strain FKS1, stronger effect = lower value 1.01 | S. cerevisiae deletion strains, locus YLR357W, strain rsc2, stronger effect = lower value 1.03 | S. cerevisiae deletion strains, locus YLR370C, strain arc18, stronger effect = lower value 1.04 | S. cerevisiae deletion strains, locus YLR371W, strain rom2, stronger effect = lower value 1.02 | S. cerevisiae deletion strains, locus YLR384C, strain iki3, stronger effect = lower value 1.03 | S. cerevisiae deletion strains, locus YLR418C, strain cdc73, stronger effect = lower value 1.01 | S. cerevisiae deletion strains, locus YML016C, strain PPZ1, stronger effect = lower value 1.01 | S. cerevisiae deletion strains, locus YML032C, strain rad52, stronger effect = lower value 1.02 | S. cerevisiae deletion strains, locus YML120C, strain ndi1, stronger effect = lower value 1.02 | S. cerevisiae deletion strains, locus YML124C, strain tub3, stronger effect = lower value 1.02 | S. cerevisiae deletion strains, locus YMR058W, strain fet3, stronger effect = lower value 1.03 | S. cerevisiae deletion strains, locus YMR078C, strain ctf18, stronger effect = lower value 1.03 | S. cerevisiae deletion strains, locus YMR125W, strain sto1, stronger effect = lower value 1.03 | S. cerevisiae deletion strains, locus YMR129W, stronger effect = lower value 1.01 | S. cerevisiae deletion strains, locus YMR205C, strain PFK2, stronger effect = lower value 1.01 | S. cerevisiae deletion strains, locus YMR223W, strain ubp8, stronger effect = lower value 1.02 | S. cerevisiae deletion strains, locus YMR231W, strain pep5, stronger effect = lower value 1.02 | S. cerevisiae deletion strains, locus YMR263W, strain SAP30, stronger effect = lower value 1.02 | S. cerevisiae deletion strains, locus YMR307W, strain GAS1, stronger effect = lower value 1.04 | S. cerevisiae deletion strains, locus YNL067W, strain RPL9B, stronger effect = lower value 1.01 | S. cerevisiae deletion strains, locus YNL071W, strain lat1, stronger effect = lower value 1.01 | S. cerevisiae deletion strains, locus YNL128W, strain TEP1, stronger effect = lower value 1 | S. cerevisiae deletion strains, locus YNL153C, strain GIM3, stronger effect = lower value 1.01 | S. cerevisiae deletion strains, locus YNL183C, strain NPR1, stronger effect = lower value 0.999 | S. cerevisiae deletion strains, locus YNL209W, strain ssb2, stronger effect = lower value 1.02 | S. cerevisiae deletion strains, locus YNL233W, strain BNI4, stronger effect = lower value 1.01 | S. cerevisiae deletion strains, locus YNL248C, strain rpa49, stronger effect = lower value 1.04 | S. cerevisiae deletion strains, locus YNL250W, strain rad50, stronger effect = lower value 1.01 | S. cerevisiae deletion strains, locus YNL271C, strain bni1, stronger effect = lower value 1.01 | S. cerevisiae deletion strains, locus YNL298W, strain CLA4, stronger effect = lower value 1.03 | S. cerevisiae deletion strains, locus YNL307C, strain MCK1, stronger effect = lower value 1.03 | S. cerevisiae deletion strains, locus YNL322C, strain KRE1 (second series), stronger effect = lower value 1.02 | S. cerevisiae deletion strains, locus YNL322C, strain KRE1, stronger effect = lower value 1 | S. cerevisiae deletion strains, locus YNR049C, strain mso1, stronger effect = lower value 1.05 | S. cerevisiae deletion strains, locus YNR052C, strain pop2, stronger effect = lower value 1.03 | S. cerevisiae deletion strains, locus YOL006C, strain TOP1, stronger effect = lower value 1.03 | S. cerevisiae deletion strains, locus YOL012C, strain htz1 1.23 | S. cerevisiae deletion strains, locus YOL147C, strain pex11, stronger effect = lower value 1.02 | S. cerevisiae deletion strains, locus YOR001W, strain rrp6, stronger effect = lower value 1.02 | S. cerevisiae deletion strains, locus YOR061W, strain CKA2, stronger effect = lower value 1 | S. cerevisiae deletion strains, locus YOR069W, strain VPS5, stronger effect = lower value 1.01 | S. cerevisiae deletion strains, locus YOR070C, strain gyp1, stronger effect = lower value 1.03 | S. cerevisiae deletion strains, locus YOR080W, strain dia2, stronger effect = lower value 1.03 | S. cerevisiae deletion strains, locus YOR083W, strain WHI5, stronger effect = lower value 1.01 | S. cerevisiae deletion strains, locus YOR106W, strain vam3, stronger effect = lower value 1.02 | S. cerevisiae deletion strains, locus YOR136W, strain idh2, stronger effect = lower value 1.02 | S. cerevisiae deletion strains, locus YOR144C, strain elg1, stronger effect = lower value 1.03 | S. cerevisiae deletion strains, locus YOR184W, strain ser1, stronger effect = lower value 1.03 | S. cerevisiae deletion strains, locus YOR231W, strain MKK1, stronger effect = lower value 1.05 | S. cerevisiae deletion strains, locus YOR265W, strain rbl2, stronger effect = lower value 1.01 | S. cerevisiae deletion strains, locus YOR270C, strain vph1, stronger effect = lower value 1.06 | S. cerevisiae deletion strains, locus YOR290C, strain snf2, stronger effect = lower value 0.997 | S. cerevisiae deletion strains, locus YOR316C, strain cot1, stronger effect = lower value 1.02 | S. cerevisiae deletion strains, locus YPL051W, strain arl3, stronger effect = lower value 1.01 | S. cerevisiae deletion strains, locus YPL055C, strain LGE1, stronger effect = lower value 1.02 | S. cerevisiae deletion strains, locus YPL078C, strain atp4, stronger effect = lower value 1.01 | S. cerevisiae deletion strains, locus YPL106C, strain sse1, stronger effect = lower value 1.01 | S. cerevisiae deletion strains, locus YPL240C, strain hsp82, stronger effect = lower value 1.01 | S. cerevisiae deletion strains, locus YPL241C, strain CIN2, stronger effect = lower value 1.02 | S. cerevisiae deletion strains, locus YPL256C, strain CLN2, stronger effect = lower value 1.08 | S. cerevisiae deletion strains, locus YPR119W, strain clb2, stronger effect = lower value 1.01 | S. cerevisiae deletion strains, locus YPR141C, strain kar3, stronger effect = lower value 1.03 | S. cerevisiae deletion strains, locus YPR163C, strain tif3, stronger effect = lower value 1.02 | S. cerevisiae deletion strains, locus YPR167C, strain met16, stronger effect = lower value 1.02 | S. cerevisiae deletion strains, strain wtn01, stronger effect = lower value 1.01 | S. cerevisiae strains, strain wild type, stronger effect = lower value 1

From PubChem BioAssay AID1159580 (chemical genetic matrix, 2015)
